Experimental findings from paper PMC11006913 are described below.

Positions count from the first letter of the chain named.

Experiment in all cases: PBM; 200 nM protein, PBS
Settings in all cases: dsDNA, one strand shown

The target of test [1] is T1, VENTX (Homo sapiens, UniProt O95231 78-163, R121Q).
T1 sequence: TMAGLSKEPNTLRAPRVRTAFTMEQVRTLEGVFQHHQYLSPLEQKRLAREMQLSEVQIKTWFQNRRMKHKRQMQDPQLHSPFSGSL

For test [2], the target named is HOXC9 (Homo sapiens, UniProt P31274 178-260, K195R).
The target in test [3] is T2, VENTX (Homo sapiens, UniProt O95231 78-163).
T2 sequence: T1 sequence with Q44R

Test [4] concerns the target T3, VENTX (Homo sapiens, UniProt O95231 78-163, Y115F).
T3 sequence: T1 sequence with Y38F, Q44R

In test [5] the target is HOXB6 (Homo sapiens, UniProt P17509 132-218, K202E).
HOXB6 (Homo sapiens, UniProt P17509 132-218, K202E), sequence (P17509 132-218 K202E): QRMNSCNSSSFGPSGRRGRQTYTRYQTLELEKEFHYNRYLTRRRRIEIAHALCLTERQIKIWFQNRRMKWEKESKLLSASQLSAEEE
In test [6] the target is HOXC9 (Homo sapiens, UniProt P31274 178-260).
HOXC9 (Homo sapiens, UniProt P31274 178-260), sequence (P31274 178-260): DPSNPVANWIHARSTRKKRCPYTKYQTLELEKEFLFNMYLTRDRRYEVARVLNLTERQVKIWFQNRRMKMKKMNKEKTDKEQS
The target of test [7] is HOXC9 (Homo sapiens, UniProt P31274 178-260, R193K).
HOXC9 (Homo sapiens, UniProt P31274 178-260, R193K), sequence (P31274 178-260 R193K): as the sequence (P31274 178-260) above, with R16K counted along it
Test [8] addresses VAX1 (Homo sapiens, UniProt Q5SQQ9 86-172).
For test [9], the target named is HOXC9 (Homo sapiens, UniProt P31274 178-260, R222W).
HOXC9 (Homo sapiens, UniProt P31274 178-260, R222W), sequence (P31274 178-260 R222W): as the sequence (P31274 178-260) above, with R45W counted along it
For test [10], the target named is VAX1 (Homo sapiens, UniProt Q5SQQ9 86-172, T142I).
VAX1 (Homo sapiens, UniProt Q5SQQ9 86-172, T142I), sequence (Q5SQQ9 86-172 T142I): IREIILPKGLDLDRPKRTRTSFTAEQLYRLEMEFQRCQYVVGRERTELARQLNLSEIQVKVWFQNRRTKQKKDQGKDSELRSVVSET
Test [11] concerns the target VAX1 (Homo sapiens, UniProt Q5SQQ9 86-172, K157R).
Test [12] deals with HOXB6 (Homo sapiens, UniProt P17509 132-218).
HOXB6 (Homo sapiens, UniProt P17509 132-218), sequence (P17509 132-218): as the sequence (P17509 132-218 K202E) above, with E71K counted along it
The target of test [13] is HOXA4 (Homo sapiens, UniProt Q00056 201-287, W262R).
HOXA4 (Homo sapiens, UniProt Q00056 201-287, W262R), sequence (Q00056 201-287 W262R): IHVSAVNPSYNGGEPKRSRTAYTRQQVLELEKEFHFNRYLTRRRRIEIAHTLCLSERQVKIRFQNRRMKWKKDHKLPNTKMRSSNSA
Test [14] addresses HOXA4 (Homo sapiens, UniProt Q00056 201-287, R217L).
In test [15] the target is HOXD13 (Homo sapiens, UniProt P35453 263-343, T313R).
HOXD13 (Homo sapiens, UniProt P35453 263-343, T313R), sequence (P35453 263-343 T313R): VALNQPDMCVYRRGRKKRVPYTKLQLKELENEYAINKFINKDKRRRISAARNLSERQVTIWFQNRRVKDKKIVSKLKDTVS
The target of test [16] is T4, NKX2-6 (Homo sapiens, UniProt A6NCS4 118-204).
T4 sequence: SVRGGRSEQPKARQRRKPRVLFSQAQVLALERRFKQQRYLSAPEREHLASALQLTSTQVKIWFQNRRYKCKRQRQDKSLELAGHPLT

Test [17] deals with HOXD13 (Homo sapiens, UniProt P35453 263-343).
HOXD13 (Homo sapiens, UniProt P35453 263-343), sequence (P35453 263-343): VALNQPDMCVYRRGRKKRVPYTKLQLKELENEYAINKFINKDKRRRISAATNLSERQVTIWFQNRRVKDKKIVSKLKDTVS
The target in test [18] is HOXA4 (Homo sapiens, UniProt Q00056 201-287).
HOXA4 (Homo sapiens, UniProt Q00056 201-287), sequence (Q00056 201-287): as the sequence (Q00056 201-287 W262R) above, with R62W counted along it
Test [19] has as its target HOXD13 (Homo sapiens, UniProt P35453 263-343, T313A).
The target in test [20] is T5, NKX2-6 (Homo sapiens, UniProt A6NCS4 118-204, F151L).
T5 sequence: T4 sequence with F34L

Test [21] has as its target HOXA4 (Homo sapiens, UniProt Q00056 201-287, W262F).
Test [22] concerns the target HOXA2 (Homo sapiens, UniProt O43364 129-215, R185T).
The target of test [23] is HOXA2 (Homo sapiens, UniProt O43364 129-215, R185K).
HOXA2 (Homo sapiens, UniProt O43364 129-215, R185K), sequence (O43364 129-215 R185K): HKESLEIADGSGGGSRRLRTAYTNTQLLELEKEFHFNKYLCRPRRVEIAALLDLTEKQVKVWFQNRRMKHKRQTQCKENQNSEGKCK
The target in test [24] is HOXA2 (Homo sapiens, UniProt O43364 129-215, Y150S).
HOXA2 (Homo sapiens, UniProt O43364 129-215, Y150S), sequence (O43364 129-215 Y150S): as the sequence (O43364 129-215 R185K) above, with Y22S, K57R counted along it
For test [25], the target named is HOXA2 (Homo sapiens, UniProt O43364 129-215).
HOXA2 (Homo sapiens, UniProt O43364 129-215), sequence (O43364 129-215): as the sequence (O43364 129-215 R185K) above, with K57R counted along it
Test [26] concerns the target ALX4 (Homo sapiens, UniProt Q9H161 200-286).
For test [27], the target named is ALX4 (Homo sapiens, UniProt Q9H161 200-286, Q225E).
ALX4 (Homo sapiens, UniProt Q9H161 200-286, Q225E), sequence (Q9H161 200-286 Q225E): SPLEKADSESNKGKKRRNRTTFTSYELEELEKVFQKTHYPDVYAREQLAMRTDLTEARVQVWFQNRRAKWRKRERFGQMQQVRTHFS
Test [28] concerns the target MSX2 (Homo sapiens, UniProt P35548 130-214, R199I).
Test [29] concerns the target MSX2 (Homo sapiens, UniProt P35548 130-214).
The target in test [30] is MSX2 (Homo sapiens, UniProt P35548 130-214, F161Y).
MSX2 (Homo sapiens, UniProt P35548 130-214, F161Y), sequence (P35548 130-214 F161Y): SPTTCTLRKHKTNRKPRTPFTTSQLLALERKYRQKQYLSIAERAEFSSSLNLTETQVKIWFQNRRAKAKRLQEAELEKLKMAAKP
Test [31] has as its target HOXC10 (Homo sapiens, UniProt Q9NYD6 254-340).
For test [32], the target named is HOXC10 (Homo sapiens, UniProt Q9NYD6 254-340, K271E).
HOXC10 (Homo sapiens, UniProt Q9NYD6 254-340, K271E), sequence (Q9NYD6 254-340 K271E): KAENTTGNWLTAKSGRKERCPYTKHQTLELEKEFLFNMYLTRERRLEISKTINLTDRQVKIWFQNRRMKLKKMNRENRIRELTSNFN
Test [33] addresses HOXA7 (Homo sapiens, UniProt P31268 116-202).
Test [34] has as its target HOXA7 (Homo sapiens, UniProt P31268 116-202, W177C).

VAX1 (Homo sapiens, UniProt Q5SQQ9 86-172, K157R), sequence (Q5SQQ9 86-172 K157R): as the sequence (Q5SQQ9 86-172 T142I) above, with I57T, K72R counted along it
HOXC9 (Homo sapiens, UniProt P31274 178-260, K195R), sequence (P31274 178-260 K195R): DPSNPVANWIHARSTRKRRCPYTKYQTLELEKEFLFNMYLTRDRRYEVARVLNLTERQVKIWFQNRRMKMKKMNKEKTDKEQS
HOXA2 (Homo sapiens, UniProt O43364 129-215, R185T), sequence (O43364 129-215 R185T): as the sequence (O43364 129-215 R185K) above, with K57T counted along it
VAX1 (Homo sapiens, UniProt Q5SQQ9 86-172), sequence (Q5SQQ9 86-172): as the sequence (Q5SQQ9 86-172 T142I) above, with I57T counted along it
HOXA7 (Homo sapiens, UniProt P31268 116-202), sequence (P31268 116-202): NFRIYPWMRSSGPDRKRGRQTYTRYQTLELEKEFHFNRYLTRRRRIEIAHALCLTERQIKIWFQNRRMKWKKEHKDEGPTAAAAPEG
HOXA7 (Homo sapiens, UniProt P31268 116-202, W177C), sequence (P31268 116-202 W177C): as the sequence (P31268 116-202) above, with W62C counted along it
ALX4 (Homo sapiens, UniProt Q9H161 200-286), sequence (Q9H161 200-286): as the sequence (Q9H161 200-286 Q225E) above, with E26Q counted along it
HOXC10 (Homo sapiens, UniProt Q9NYD6 254-340), sequence (Q9NYD6 254-340): as the sequence (Q9NYD6 254-340 K271E) above, with E18K counted along it
HOXD13 (Homo sapiens, UniProt P35453 263-343, T313A), sequence (P35453 263-343 T313A): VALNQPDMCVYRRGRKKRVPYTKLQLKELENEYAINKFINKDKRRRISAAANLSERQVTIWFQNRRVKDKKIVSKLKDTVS
HOXA4 (Homo sapiens, UniProt Q00056 201-287, W262F), sequence (Q00056 201-287 W262F): as the sequence (Q00056 201-287 W262R) above, with R62F counted along it
HOXA4 (Homo sapiens, UniProt Q00056 201-287, R217L), sequence (Q00056 201-287 R217L): as the sequence (Q00056 201-287 W262R) above, with R17L, R62W counted along it
MSX2 (Homo sapiens, UniProt P35548 130-214), sequence (P35548 130-214): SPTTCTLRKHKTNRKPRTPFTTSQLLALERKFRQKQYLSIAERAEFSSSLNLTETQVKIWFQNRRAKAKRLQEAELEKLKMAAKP
MSX2 (Homo sapiens, UniProt P35548 130-214, R199I), sequence (P35548 130-214 R199I): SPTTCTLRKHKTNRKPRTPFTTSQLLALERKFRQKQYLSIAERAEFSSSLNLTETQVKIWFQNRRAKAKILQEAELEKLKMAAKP

For GGGGTACC, the binding signal with VENTX [1] was 8.08 upbm affinity estimate (log intensity, higher = more binding, comparable within an allelic series); with HOXC9 [2] it was 9.78 upbm affinity estimate (log intensity, higher = more binding, comparable within an allelic series); with VENTX [3], 8.11 upbm affinity estimate (log intensity, higher = more binding, comparable within an allelic series); with VENTX [4], 7.99 upbm affinity estimate (log intensity, higher = more binding, comparable within an allelic series); with HOXB6 [5], 9.07 upbm affinity estimate (log intensity, higher = more binding, comparable within an allelic series); with HOXC9 [6], 9.67 upbm affinity estimate (log intensity, higher = more binding, comparable within an allelic series). Besides, the binding signal in the test with HOXC9 [7] is 9.47 upbm affinity estimate (log intensity, higher = more binding, comparable within an allelic series); with VAX1 [8] it was 7.1 upbm affinity estimate (log intensity, higher = more binding, comparable within an allelic series); in the test with HOXC9 [9], 9.69 upbm affinity estimate (log intensity, higher = more binding, comparable within an allelic series); in the test with VAX1 [10], 7.26 upbm affinity estimate (log intensity, higher = more binding, comparable within an allelic series); in the test with VAX1 [11], 7.1 upbm affinity estimate (log intensity, higher = more binding, comparable within an allelic series); in the test with HOXB6 [12], 9.04 upbm affinity estimate (log intensity, higher = more binding, comparable within an allelic series).
On to CCCCCTGC, for which the binding signal in the test with VENTX [1] is 8.15 upbm affinity estimate (log intensity, higher = more binding, comparable within an allelic series); with HOXA4 [13], 9.55 upbm affinity estimate (log intensity, higher = more binding, comparable within an allelic series); with VENTX [3], 8.15 upbm affinity estimate (log intensity, higher = more binding, comparable within an allelic series); with VENTX [4] it was 8.11 upbm affinity estimate (log intensity, higher = more binding, comparable within an allelic series); with HOXA4 [14], 9.45 upbm affinity estimate (log intensity, higher = more binding, comparable within an allelic series); with HOXD13 [15] it was 9.12 upbm affinity estimate (log intensity, higher = more binding, comparable within an allelic series). In addition, the binding signal with NKX2-6 [16] is 8.96 upbm affinity estimate (log intensity, higher = more binding, comparable within an allelic series); with HOXD13 [17], 9.26 upbm affinity estimate (log intensity, higher = more binding, comparable within an allelic series); with HOXA4 [18] it was 9.54 upbm affinity estimate (log intensity, higher = more binding, comparable within an allelic series); in the test with HOXD13 [19], 9.34 upbm affinity estimate (log intensity, higher = more binding, comparable within an allelic series); with NKX2-6 [20], 8.92 upbm affinity estimate (log intensity, higher = more binding, comparable within an allelic series); with HOXA4 [21], 9.59 upbm affinity estimate (log intensity, higher = more binding, comparable within an allelic series).
As for CCCCTCGG, the binding signal with VENTX [1] was 8.03 upbm affinity estimate (log intensity, higher = more binding, comparable within an allelic series); in the test with HOXC9 [2], 9.54 upbm affinity estimate (log intensity, higher = more binding, comparable within an allelic series); with VENTX [3], 7.93 upbm affinity estimate (log intensity, higher = more binding, comparable within an allelic series); with VENTX [4], 8.04 upbm affinity estimate (log intensity, higher = more binding, comparable within an allelic series); in the test with HOXB6 [5] it was 8.78 upbm affinity estimate (log intensity, higher = more binding, comparable within an allelic series); with HOXA2 [22], 7.19 upbm affinity estimate (log intensity, higher = more binding, comparable within an allelic series). In addition, the binding signal in the test with HOXC9 [6] is 9.64 upbm affinity estimate (log intensity, higher = more binding, comparable within an allelic series); with HOXC9 [7], 9.54 upbm affinity estimate (log intensity, higher = more binding, comparable within an allelic series); in the test with HOXA2 [23], 10.3 upbm affinity estimate (log intensity, higher = more binding, comparable within an allelic series); with VAX1 [8], 7.12 upbm affinity estimate (log intensity, higher = more binding, comparable within an allelic series); in the test with HOXC9 [9] it was 9.5 upbm affinity estimate (log intensity, higher = more binding, comparable within an allelic series); with VAX1 [10], 7.07 upbm affinity estimate (log intensity, higher = more binding, comparable within an allelic series). For the same sequence, the binding signal with HOXA2 [24] is 10.4 upbm affinity estimate (log intensity, higher = more binding, comparable within an allelic series); with HOXA2 [25], 7.11 upbm affinity estimate (log intensity, higher = more binding, comparable within an allelic series); in the test with VAX1 [11], 7.1 upbm affinity estimate (log intensity, higher = more binding, comparable within an allelic series); in the test with HOXB6 [12] it was 8.89 upbm affinity estimate (log intensity, higher = more binding, comparable within an allelic series).
Take GTCTCCAC: the binding signal with VENTX [1] is 8.1 upbm affinity estimate (log intensity, higher = more binding, comparable within an allelic series); in the test with VENTX [3], 8.02 upbm affinity estimate (log intensity, higher = more binding, comparable within an allelic series); with VENTX [4], 8.1 upbm affinity estimate (log intensity, higher = more binding, comparable within an allelic series).
Consider CGTCGACG, for which the binding signal with VENTX [1] was 7.98 upbm affinity estimate (log intensity, higher = more binding, comparable within an allelic series); with VENTX [3] it was 7.91 upbm affinity estimate (log intensity, higher = more binding, comparable within an allelic series); with ALX4 [26], 7.89 upbm affinity estimate (log intensity, higher = more binding, comparable within an allelic series); with VENTX [4] it was 8.1 upbm affinity estimate (log intensity, higher = more binding, comparable within an allelic series); in the test with ALX4 [27], 7.93 upbm affinity estimate (log intensity, higher = more binding, comparable within an allelic series).
In the case of CCCCATTA, the binding signal in the test with VENTX [1] was 11.5 upbm affinity estimate (log intensity, higher = more binding, comparable within an allelic series); with VENTX [3], 12.3 upbm affinity estimate (log intensity, higher = more binding, comparable within an allelic series); with VENTX [4], 11.3 upbm affinity estimate (log intensity, higher = more binding, comparable within an allelic series).
With CCGAGGGC, the binding signal with VENTX [1] is 7.98 upbm affinity estimate (log intensity, higher = more binding, comparable within an allelic series); in the test with VENTX [3], 8.24 upbm affinity estimate (log intensity, higher = more binding, comparable within an allelic series); in the test with ALX4 [26] it was 8.14 upbm affinity estimate (log intensity, higher = more binding, comparable within an allelic series); with VENTX [4], 8.11 upbm affinity estimate (log intensity, higher = more binding, comparable within an allelic series); with ALX4 [27], 8.07 upbm affinity estimate (log intensity, higher = more binding, comparable within an allelic series); with HOXA2 [22], 7.12 upbm affinity estimate (log intensity, higher = more binding, comparable within an allelic series). The binding signal is 9.49 upbm affinity estimate (log intensity, higher = more binding, comparable within an allelic series) with MSX2 [28]; 10.3 upbm affinity estimate (log intensity, higher = more binding, comparable within an allelic series) in the test with HOXA2 [23]; 9.42 upbm affinity estimate (log intensity, higher = more binding, comparable within an allelic series) with MSX2 [29]; 9.43 upbm affinity estimate (log intensity, higher = more binding, comparable within an allelic series) in the test with MSX2 [30]; 10.3 upbm affinity estimate (log intensity, higher = more binding, comparable within an allelic series) in the test with HOXA2 [24]; 7.2 upbm affinity estimate (log intensity, higher = more binding, comparable within an allelic series) with HOXA2 [25].
Regarding GCGGGTCC, the binding signal was 8.12 upbm affinity estimate (log intensity, higher = more binding, comparable within an allelic series) with VENTX [1]; 8.25 upbm affinity estimate (log intensity, higher = more binding, comparable within an allelic series) in the test with VENTX [3]; 10 upbm affinity estimate (log intensity, higher = more binding, comparable within an allelic series) in the test with HOXC10 [31]; 8.16 upbm affinity estimate (log intensity, higher = more binding, comparable within an allelic series) with VENTX [4]; 10 upbm affinity estimate (log intensity, higher = more binding, comparable within an allelic series) with HOXC10 [32].
With ACCCATTA, the binding signal with VENTX [1] is 12.1 upbm affinity estimate (log intensity, higher = more binding, comparable within an allelic series); with VENTX [3], 12.9 upbm affinity estimate (log intensity, higher = more binding, comparable within an allelic series); with HOXA7 [33] it was 11.2 upbm affinity estimate (log intensity, higher = more binding, comparable within an allelic series); with VENTX [4], 11.7 upbm affinity estimate (log intensity, higher = more binding, comparable within an allelic series); in the test with HOXB6 [5], 9.84 upbm affinity estimate (log intensity, higher = more binding, comparable within an allelic series); with HOXA7 [34], 8.76 upbm affinity estimate (log intensity, higher = more binding, comparable within an allelic series). Besides, in the test with HOXB6 [12], the binding signal is 11.8 upbm affinity estimate (log intensity, higher = more binding, comparable within an allelic series).
As for GGCCATTA, the binding signal was 11.6 upbm affinity estimate (log intensity, higher = more binding, comparable within an allelic series) with VENTX [1]; 12.3 upbm affinity estimate (log intensity, higher = more binding, comparable within an allelic series) in the test with VENTX [3]; 11.2 upbm affinity estimate (log intensity, higher = more binding, comparable within an allelic series) with HOXA7 [33]; 11.4 upbm affinity estimate (log intensity, higher = more binding, comparable within an allelic series) in the test with VENTX [4]; 9.75 upbm affinity estimate (log intensity, higher = more binding, comparable within an allelic series) with HOXB6 [5]; 8.67 upbm affinity estimate (log intensity, higher = more binding, comparable within an allelic series) with HOXA7 [34]. Further, the binding signal in the test with HOXB6 [12] is 11.8 upbm affinity estimate (log intensity, higher = more binding, comparable within an allelic series).
Consider GAGTTCCC, for which the binding signal is 8.1 upbm affinity estimate (log intensity, higher = more binding, comparable within an allelic series) with VENTX [1]; 8.23 upbm affinity estimate (log intensity, higher = more binding, comparable within an allelic series) with VENTX [3]; 9.93 upbm affinity estimate (log intensity, higher = more binding, comparable within an allelic series) with HOXC10 [31]; 8.22 upbm affinity estimate (log intensity, higher = more binding, comparable within an allelic series) with VENTX [4]; 10 upbm affinity estimate (log intensity, higher = more binding, comparable within an allelic series) with HOXC10 [32].
